HP1b chromo inh: HTS for Inhibitors of HP1-beta Chromodomain Interactions with Methylated Histone Tails; 390,000 compounds, 0.56% hits; AlphaScreen HP1-beta / biotin-H3K9me3 peptide binding; Potency, µM (doses to about 114 µM), for the others: at the highest dose activity change, negative = inhibition, usual class: inhibitors; AID 540317, 2011; further: nearly all actives have a fitted effect of over 70% in size
Target sequence (P83916 whole entry, looked up): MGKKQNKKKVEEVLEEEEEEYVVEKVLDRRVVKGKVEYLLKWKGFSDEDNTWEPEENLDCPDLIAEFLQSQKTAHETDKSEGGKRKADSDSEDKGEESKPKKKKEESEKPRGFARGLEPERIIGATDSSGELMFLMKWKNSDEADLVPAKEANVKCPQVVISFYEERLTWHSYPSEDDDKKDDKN
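HP1-beta protein (50 nM final) preincubated 30 min at room temperature with biotinylated H3(1-18)K9me3 peptide (50 nM) in PBS pH 7.4, 0.01% Tween-20, then compound added for 30 min. AlphaScreen streptavidin donor/nickel chelate acceptor beads (10 ug/mL final), 30 min dark, luminescence read.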
JMJD2A Tudor: qHTS Assay for Inhibitors of JMJD2A-Tudor Domain | 390,000 compounds, 4.4% hits | Lysine-specific demethylase 4A (Homo sapiens), O75164 | AlphaScreen JMJD2A-Tudor / H3K4me3 peptide binding | Potency, µM (top dose mostly 114 µM), without a hit: at the top dose activity change, negative = inhibition, hits mostly inhibitors; further: on the % scale 0 is the no-effect control and ±100 the full control effect; nearly all actives have a fitted effect of over 50% in size
BAZ2B block: qHTS Assay for Inhibitors of BAZ2B; Bromodomain adjacent to zinc finger domain protein 2B (Homo sapiens), Q9UIF8; AlphaScreen BAZ2B-H3K14Ac peptide displacement; Potency, µM (top dose mostly 114 µM), for the others: top-dose activity change, negative = inhibition, hits mostly inhibitors; 360,000 compounds, 4.4% hits; further: on the % scale 0 is the no-effect control and ±100 the full control effect; nearly all actives have a fitted effect of over 60% in size
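AlphaScreen luminescence quantifies BAZ2B engagement of H3K14Ac peptide; the protein and biotinylated peptide are both at 50 nM final, buffer PBS pH 7.4 with 0.01% Tween-20, all steps at room temperature.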
L3MBTL1 block: qHTS Assay for the Inhibitors of L3MBTL1. Lethal(3)malignant brain tumor-like protein 1 (Homo sapiens), Q9Y468. AlphaScreen L3MBTL1–H3K9me1 peptide binding. Potency, µM (doses to about 57.1 µM), for the others: top-dose activity, negative = inhibition, usual class: inhibitors. 230,000 compounds, 0.66% hits. AID 485360, 2010; further: on the % scale 0 is the no-effect control and ±100 the full control effect; nearly all actives have a fitted effect of over 60% in size
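AlphaScreen assay: L3MBTL1 (50 nM final) was preincubated 30 min at room temperature with biotinylated H3(1-15)K9me1 peptide (75 nM final), then 30 min with library compounds; streptavidin donor and nickel chelate acceptor beads (10 ug/mL final) added, 30 min dark.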
G9a inh: qHTS Assay for Inhibitors of Histone Lysine Methyltransferase G9a. G9a H3K9 monomethylation, AlphaScreen, 2 h. 350,000 compounds, 8.8% hits. Potency, µM (doses to about 102 µM), without a hit: at the highest dose activity, negative = inhibition, usual class: inhibitors. Histone-lysine N-methyltransferase EHMT2 (Homo sapiens), Q96KQ7. AID 504332, 2011; further: on the % scale 0 is the no-effect control and ±100 the full control effect; nearly all actives have a fitted effect of over 75% in size
Target sequence (Q96KQ7 913-1193 limits assumed): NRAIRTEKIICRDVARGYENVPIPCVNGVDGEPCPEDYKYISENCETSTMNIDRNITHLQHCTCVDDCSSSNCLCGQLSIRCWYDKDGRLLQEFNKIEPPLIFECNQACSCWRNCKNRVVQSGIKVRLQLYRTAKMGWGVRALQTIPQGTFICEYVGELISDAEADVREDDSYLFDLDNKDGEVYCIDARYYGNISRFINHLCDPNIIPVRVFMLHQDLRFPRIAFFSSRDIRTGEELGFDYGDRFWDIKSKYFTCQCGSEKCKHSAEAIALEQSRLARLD
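Using a bead-based AlphaScreen, monomethylated H3K9 product from 2 h room-temperature reactions (G9a 20 nM, peptide 500 nM, SAM 20 uM) was detected with 0.5 ug/mL rabbit anti-H3K9me1 antibody.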
* = called active by the depositor; [ ] = remark or other dose. In the library only some 11% were active in any assay of this set; here they are far more common. The call rests on the fitted dose curve; in most records, active means well fitted inhibition curve with a large enough effect; inconclusive means small, poorly fitted or top-dose-only effect; inactive means no such curve, though single readings can be large or run the other way. Potency means the concentration at half of the fitted maximal effect.

O=C1C(C2=C(O)c3ccccc3C2=O)=Nc2ccccc21 was read as HP1b chromo inh inconclusive, JMJD2A Tudor 32µM*, BAZ2B block 40µM* and L3MBTL1 block inconclusive.
O=C(Nc1ccc(Br)cc1)c1cccnc1N1CCCCC1 was read as HP1b chromo inh 69%, JMJD2A Tudor 32%, BAZ2B block 6% and G9a inh inconclusive.
Cc1ccc(-c2cc(C(=O)OCC(=O)c3ccccc3)c3cccc(Cl)c3n2)cc1 was read as HP1b chromo inh 38%, JMJD2A Tudor 12%, BAZ2B block 13% and G9a inh -8%[59 µM].
`CC(C)Oc1ccccc1C1C=C(C(=O)O)Nc2ncnn21` (centres undefined) gave HP1b chromo inh 4%, JMJD2A Tudor -26%, BAZ2B block inconclusive and G9a inh 14µM*.
For COc1ccc(-c2c3c(=O)n(C)c(=O)n(C)c3cn2C2CCCCC2)cc1 the results were HP1b chromo inh inconclusive, JMJD2A Tudor inconclusive, BAZ2B block 50µM* and G9a inh inconclusive.
`COC(=O)c1cc2occc2n1CC(=O)Nc1ccc(N(C)C)cc1` gave HP1b chromo inh 14%, JMJD2A Tudor -23%, BAZ2B block -35% and G9a inh inconclusive.
Screening COc1ccc(OCCCN2CCCCCC2)cc1 returned HP1b chromo inh 15%, JMJD2A Tudor inconclusive, BAZ2B block -36% and G9a inh 15%[2.33 µM].
Screening Fc1ccc(-[n+]2nc(Nc3ccccc3)sc2-c2c(Cl)cccc2Cl)cc1 returned HP1b chromo inh inconclusive, JMJD2A Tudor 35µM*, BAZ2B block 40µM* and L3MBTL1 block inconclusive.
Cc1cc(C)nc(SCC(=O)NN)n1 was read as HP1b chromo inh 6%, JMJD2A Tudor -4%, BAZ2B block 50µM*, L3MBTL1 block -25% and G9a inh 22µM*.
Screening CCCCn1c(SCC(=O)c2ccc(OCC)cc2)nc2cc(S(N)(=O)=O)ccc21 returned HP1b chromo inh 0%, JMJD2A Tudor inconclusive, BAZ2B block 0% and G9a inh inconclusive.
Screening N#Cc1c(-c2ccccc2)cc(-c2ccc3c(c2)OCO3)[nH]c1=O returned HP1b chromo inh 27%, JMJD2A Tudor -3%, BAZ2B block -1%, L3MBTL1 block 2% and G9a inh 11%[59 µM].
For O=c1oc2ccccc2c(N2CCC(c3ccccc3)CC2)c1[N+](=O)[O-] the results were HP1b chromo inh 0%, JMJD2A Tudor -28%, BAZ2B block -2% and G9a inh inconclusive.
For Cc1ccc(C)c(N2CCN(c3nc4ccccc4c4nc(CCn5nc(C)cc5C)nn34)CC2)c1 the results were HP1b chromo inh 34%, JMJD2A Tudor -9%, BAZ2B block 0% and G9a inh -1%[59 µM].
`COc1ccc(S(=O)(=O)N2CCC(C(=O)NCc3ccc(C)cc3)CC2)cc1` gave HP1b chromo inh 14%[57 µM], JMJD2A Tudor -1%, BAZ2B block -12% and G9a inh -11%.
For CCCn1c(SCc2nc3ccccc3s2)n[nH]c1=O the results were HP1b chromo inh -15%, JMJD2A Tudor inconclusive, BAZ2B block -12%, L3MBTL1 block -12% and G9a inh 56µM*.
Screening Cc1ccc2[nH]c(=O)c(C(c3nnnn3Cc3ccccc3)N3CCc4ccccc43)cc2c1 (centres undefined) returned HP1b chromo inh -3%, JMJD2A Tudor inconclusive, BAZ2B block inconclusive and G9a inh 28µM*.
For CCCN1C(=O)/C(=C/c2ccncc2)SC1=S the results were HP1b chromo inh inconclusive, JMJD2A Tudor inconclusive, BAZ2B block 25µM*, L3MBTL1 block -25% and G9a inh 45µM*.
